Assay results reported in PubChem BioAssay AID504834 (National Center for Advancing Translational Sciences (NCATS), 2011).
Where “and” joins values, the source holds several entries; their conditions need not be identical. Identical values can stand only once. The whole screen tested about 320,000 compounds, of which about 22,000 (6.9%) were called active. Another 27% or so got no clear call; they are omitted. This is one part of a sample in which actives are shown more often than they occur. A number with no mark means an inactive call. The call rests on the fitted dose curve; in most records, active means well fitted inhibition curve with a large enough effect; inconclusive means small, poorly fitted or top-dose-only effect, or another doubt; inactive means no such curve, though single readings can be large or run the other way.

assay: Primary qHTS for delayed death inhibitors of the malarial parasite plastid, 96 hour incubation; details: P. falciparum luciferase reporter growth; series mostly up to 28.7 µM; activity change, negative = inhibition: at the top concentration
Procedure, shortened: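 Cell-based qHTS: luciferase-tagged P. falciparum in erythrocytes (2% hematocrit, 0.05% parasitemia final) incubated with compounds for 96 hours, 37 C, 5% CO2; luciferase detection reagent then added and luminescence measured.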
On the % scale 0 is the no-effect control and ±100 the full control effect; potency means the concentration at half of the fitted maximal effect.

Row | Compound | Potency | activity change, negative = inhibition
1 | CC(C)NC(=O)NNc1c(Cl)cncc1Cl | – | 23%
2 | COc1cccc(NC(=O)CN2CCN(CC(=O)Nc3ccccc3Cl)CC2)c1 | – | -11%
3 | CCCCCCCCCCOC(=O)Cn1c(COc2cccc(OC)c2)[n+](C)c2ccccc21 | 3.29 µM (active) | –
4 | O=C(Cc1ccc(Cl)cc1)NCc1nc(-c2ccccc2)no1 | – | -24.9% [at 1.15 µM]
5 | O=C(NCC1CCCO1)c1ccc(S(=O)(=O)Nc2ccc(F)cc2)cc1 (centres undefined) | – | 33.4%
6 | O=C(Nc1ncccc1O)c1ccc(C(=O)c2ccccc2)cc1 | 0.928 µM (active) | –
7 | COc1ccc(/C=C/C(=O)Nc2ccc(C)cc2)cc1S(=O)(=O)N1CCOCC1 | 11.7 µM (active) | –
8 | Cc1cc(C)c(S(=O)(=O)Nc2c(C)n(C)n(-c3ccccc3)c2=O)cc1[N+](=O)[O-] | – | -2.69%
9 | Cc1ccc(Nc2nnc(SC(C)C(=O)NC3CC3)s2)cc1 (centres undefined) | 14.7 µM (active) | –
10 | COc1ccc(C2SCCN2S(=O)(=O)c2ccccc2)cc1OC (centres undefined) | – | 31.4%
11 | Cc1cc(OC(C)C(=O)Nc2ccc(S(=O)(=O)Nc3onc(C)c3C)cc2)cc(C)c1Cl (centres undefined) | 8.28 µM (active) | –
12 | Cc1nc2ccccc2n1CC(O)c1ccccc1 (centres undefined) | – | 2.16%
13 | Cc1ccc(C(=O)O/N=C(\N)c2ccccn2)cc1Cl | – | 11.2%
14 | NS(=O)(=O)c1ccc(NC(=O)/C=C/c2ccccc2Cl)cc1 | 10.4 µM (active) | –
15 | COc1ccc(-c2cc(C(=O)N(C)Cc3ccccc3)c3ccccc3n2)cc1 | – | -23.6%
16 | O=C(COC(=O)/C=C/c1cccs1)NC1CCCCC1 | – | 15.1%
17 | CCOCCCN(C)C1CCN(C(=O)c2oc3ccccc3c2NC(=O)COc2cccc(C)c2)CC1 | 13.1 µM (active) | –
18 | CNS(=O)(=O)c1cccc(C(=O)OCCCC(=O)c2ccccc2)c1 | – | -12.1%
19 | C/C(=N\NC(=O)c1cccnc1)c1ccc(-c2ccccc2)cc1 | – | 35.5%
20 | Cn1c(CCN2CCCC2)nc2cc(NS(=O)(=O)c3ccccc3)ccc21 | – | -19.7%
21 | COCCCNc1nc2ccccc2nc1NS(=O)(=O)c1ccc(F)cc1 | – | -2.54%
22 | CCOC(=O)c1cn(CC)c2cc(F)c(F)cc2c1=O | – | 0.303%
23 | CCN(CC)S(=O)(=O)c1ccc(OC)c(NC(=O)CCc2c(C)noc2C)c1 | – | -28%
24 | CCOc1cc(CN2CCCC(CO)(Cc3ccc(F)cc3F)C2)ccc1OC (centres undefined) | – | -25%
25 | CN(Cc1ccccc1)C(=O)c1cccc(C(=O)N(C)Cc2ccccc2)c1 | 13.1 µM (active) | –

Row | Compound | Potency | activity change, negative = inhibition
26 | Cc1ccc(OCC(=O)OC(C)CN(C)Cc2ccccc2)cc1 (centres undefined) | – | 8.03%
27 | CN1c2ccc([N+](=O)[O-])cc2C(C)(C)C12C=Cc1cc(C(=O)O)ccc1O2 (centres undefined) | – | -17.2%
28 | CCOC(=O)c1sc2nc(C)[nH]c(=O)c2c1C | – | -1.31%
29 | COc1ccc(C(=O)NCc2nnc(SCCOc3ccccc3)n2C)cc1 | – | 11.2%
30 | COc1ccc(CNS(=O)(=O)c2cc(-c3cc(C)no3)ccc2C(C)C)cc1 | – | 21.3%
31 | O=C(NCc1ccccc1CN1CCCC1)c1cccc(S(=O)(=O)Nc2ccc(F)cc2)c1 | 10.4 µM (active) | –
32 | COc1ccc(N2CCN(C(=O)C3CCN(C(=O)c4ccccc4Cl)CC3)CC2)cc1 | – | 26%
33 | C=C(C)c1cccc(C(C)(C)NC(=O)NCCN(CC)CC)c1 | 4.15 µM (active) | –
34 | CC(NC(=O)COc1ccc(-c2ccccc2)cc1)C1CCCO1 (centres undefined) | – | 38.1%
35 | Cc1ccc(C)c(CN2CCC(CNC(=O)Nc3ccc(C)c(F)c3)CC2)c1 | – | 36.5%
36 | CCOc1ccc(S(=O)(=O)Nc2ccc(S(=O)(=O)Nc3cc(OC)ccc3OC)cc2)cc1 | – | -5.22%
37 | COc1ccc(N2CCN(S(=O)(=O)c3ccc4c(c3)NC(=O)C(C)C(=O)N4)CC2)cc1 (centres undefined) | – | 10.7%
38 | CCc1c(C)nc2cc(-c3cccs3)[nH]n2c1=O | 2.08 µM (active) | –
39 | Cc1cc(NC(=O)[C@H](C)NC(=O)c2ccco2)ccc1Br | – | -0.221%
40 | O=C(CS(=O)(=O)c1cn(Cc2cccc(F)c2)c2ccccc12)N1CCCCC1 | – | 94.6%
41 | CC[N+]1(C)CCCC(OC(=O)C(O)(c2ccccc2)c2ccccc2)C1 (centres undefined) | 8.49 µM (active) and 10.4 µM (active) | –
42 | CCOC(=O)CC1(NC(=O)c2cc(COc3cncc(Cl)c3)on2)CCCCC1 | – | -28.6%
43 | Cc1ccnc(NC(=O)CCC(=O)N(CC(=O)NCCc2ccccc2)Cc2cccs2)c1 | – | 40.5%
44 | COC(=O)c1ccc(CNC(=O)C2CCC(=O)N(Cc3ccccn3)C2)cc1 (centres undefined) | – | 238%
45 | CN(CC(=O)Nc1ccc(Cl)cc1)C(=O)c1ccc(COc2ccccc2)cc1 | – | 7.05%
46 | O=C(O)c1ccc(/C=C2\SC(=S)N(NC(=O)c3ccc(Br)cc3)C2=O)cc1 | – | 8.46%
47 | CCCn1c(=O)c2c(C(F)(F)F)cc(-c3cccs3)nc2n(CCC)c1=O | – | -4.47%
48 | CN(C)CCCN(C(=O)COc1ccccc1)c1nc2c(Cl)cccc2s1 | – | 50.2%
49 | CCOC(=O)c1[nH]ncc1CN1CCCC(C(=O)c2ccc(OC)cc2C)C1 (centres undefined) | 8.28 µM (active) | –
